# High-throughput results from PubChem.
# Sampled rows, rich in hits. Any-hit rate of the full collection: about 7.5%.
# NPC1 prom act – NPC1 promoter activation | Huh7 NPC1 promoter luciferase reporter, 24 h | Potency, µM (titrated, usually from 9.22 µM), for the others: at the highest dose activation, usual class: activators | hit rate 2.4% among 320,000 | AID 485313; further: % of control where 0% means no effect; nearly all actives have a fitted effect of over 60% in size
#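 In 1536-well qHTS, Huh7 cells harboring an NPC1 promoter–luciferase construct received compound for 24 h; activation was quantified by luminescence following luciferase reagent addition.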
# KinaseGlo FLuc – counter-screen: inhibitors of Kinase-Glo firefly luciferase; Q27757; Kinase-Glo luciferase, ATP luminescence, 8 min; Potency, µM (series often up to 38.3 µM), for the others: at the highest dose activity change, negative = inhibition, actives largely listed as inhibitors; hit rate 0.28% among 200,000; AID 1379; further: on the % scale 0 is the no-effect control and ±100 the full control effect; nearly all actives have a fitted effect of over 60% in size
#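 Kinase-Glo luciferase light output from ATP and luciferin was measured with 10 uM ATP, within the enzyme's linear range. Buffer: 50 mM imidazole pH 7.2, 50 mM KCl, 7 mM MgCl2, 0.01% Tween 20, 0.05% BSA; luminescence read after 8 min at ambient temperature.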
# FLuc counter – inhibits or activates purified firefly luciferase, miR-21 counter-screen | P08659 | purified FLuc, Km substrates, luminescence inhibition | Potency, µM (top dose mostly 57.5 µM), for inactives: at the top dose activity change, negative = inhibition, actives largely listed as inhibitors | hit rate 6.9% among 360,000 | AID 588342;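 further: plate controls were vehicle for no effect and reference inhibitor for full effect; nearly all actives have a fitted effect of over 55% in size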
# Target sequence (P08659 whole entry, looked up): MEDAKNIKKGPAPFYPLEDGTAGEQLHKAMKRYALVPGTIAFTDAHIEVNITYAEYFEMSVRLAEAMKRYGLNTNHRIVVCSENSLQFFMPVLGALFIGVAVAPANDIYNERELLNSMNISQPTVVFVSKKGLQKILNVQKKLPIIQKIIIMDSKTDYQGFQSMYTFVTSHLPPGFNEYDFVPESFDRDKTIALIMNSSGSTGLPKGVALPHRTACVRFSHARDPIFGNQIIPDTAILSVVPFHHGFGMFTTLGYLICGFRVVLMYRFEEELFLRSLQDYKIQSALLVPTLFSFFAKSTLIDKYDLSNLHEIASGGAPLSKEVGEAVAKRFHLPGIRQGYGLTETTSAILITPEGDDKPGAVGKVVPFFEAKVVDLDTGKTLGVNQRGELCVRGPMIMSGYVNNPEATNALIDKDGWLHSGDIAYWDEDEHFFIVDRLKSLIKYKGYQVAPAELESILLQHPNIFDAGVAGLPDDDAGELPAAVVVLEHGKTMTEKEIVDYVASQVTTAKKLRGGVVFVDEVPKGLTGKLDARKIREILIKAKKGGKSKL
#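 Biochemical qHTS of compounds, final roughly 60 µM downward over six points, against 10 nM purified firefly luciferase using Km concentrations of substrates (10 uM D-luciferin, 10 uM ATP) in Tris acetate pH 7.5 buffer; luminescence output.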
# ELG1 genotoxic – inducers of genotoxicity in HEK293T ELG1-luciferase cells. HEK293T ELG1-luciferase reporter, luminescence, 16 h. Potency, µM (highest dose often 46 µM), without a hit: top-dose activity change, positive = activation, hits mostly activators. hit rate 1.3% among 330,000. AID 504466; further: % of control where 0% means no effect; nearly all actives have a fitted effect of over 60% in size
#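 Genotoxic stress is detected as increased luminescence from luciferase-tagged ELG1 in HEK293T cells, measured with ONE-Glo after a 16 hr treatment at 37 °C.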
# Rab9 prom act – Rab9 promoter activation | hit rate 2.8% among 320,000 | Huh7 Rab9 promoter-luciferase reporter, luminescence, 24 h | Potency, µM (top dose mostly 9.22 µM), for the others: at the top dose activation, negative = inhibition, hits mostly activators; further: % of control where 0% means no effect; nearly all actives have a fitted effect of over 60% in size
#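 Promoter activation is measured as luciferase luminescence in Huh7 cells stably transfected with a Rab9 promoter–luciferase construct, following 24 h compound exposure at 37 °C and 10 min reagent incubation at ambient temperature.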
# SMN2 splice up – SMN2 splice variant enhancement | HEK293 SMN2-luciferase splicing reporter, luminescence, 30-36 h | Potency, µM (top dose mostly 46.1 µM), for the others: top-dose activity change, positive = activation, most hits filed as activators | hit rate 2.8% among 210,000; further: % of control where 0% means no effect; nearly all actives have a fitted effect of over 55% in size
#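 HEK293 cells carry an SMN2 minigene-luciferase reporter in which exon 7 inclusion puts luciferase in frame. Cells were seeded at 2000 cells/well, attached for 10-12 hours, then exposed to compounds for 30-36 hours at 37C before ONE-Glo luminescence.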
# Numbers without * were called inactive; u = inconclusive; x = no result given; [ ] = remark or other dose. The call rests on the fitted dose curve; in most records, active means well fitted curve in the direction sought with a large enough effect; inconclusive means small, poorly fitted or top-dose-only effect, or another doubt; inactive means no such curve, though single readings can be large; an effect the other way counts as inactive or inconclusive. Potency means the concentration at half of the fitted maximal effect.
SMILES,NPC1 prom act,KinaseGlo FLuc,FLuc counter,ELG1 genotoxic,Rab9 prom act,SMN2 splice up
CC(C)CN(C)c1nc(N)c(C(=O)N=C(N)N)nc1Cl,x,-3%,x,x,x,-22%
O=C(Nc1ccccc1C(=O)O)c1cncc(Br)c1,12%,-3%,u,0%,12%,6%
CCOc1ccc(NC(=O)c2ccc(-c3cccc(Cl)c3C)o2)cc1,x,x,-17%,x,x,8%
CCc1c(C)sc2nc3c(C(=O)N4CCOCC4)cc(C(=O)c4cc(F)ccc4O)cn3c(=O)c12,-6%,3%,-9%,-12%,-1%,-50%
C=CCNC(=S)NC(=O)c1ccc(C)c(Br)c1,20%,-3%,17µM*,u,u,14µM*
Cc1cc(C(=O)CSc2nnc(Nc3ccccc3F)s2)c(C)n1CC1CCCO1 (stereo not given),-3%,13%,15µM*,-6%,-2%,-9%
COc1cccc(OCC(=O)Nc2ccccc2C(=O)Nc2ccc(C(=O)O)cc2)c1,1%,x,-3%,-6%,4%,x
Cc1cc(C(=O)CSc2nc3ccccc3n2CCC#N)c(C)n1Cc1cccs1,25%,2%,u,8.2µM*,u,u
O=C(COc1cccc(NC(=O)c2ccccc2)c1)c1ccc(F)cc1,5%,2%,15µM*,-7%,-2%,-58%
COC(=O)c1sccc1S(=O)(=O)N(CC(=O)NCc1ccc(C)cc1)c1ccc(C)cc1,x,x,-2%,x,x,x
O=C1/C(=C\c2ccc3ccccc3c2)CCCc2ccccc21,-2%,-20%,2.1µM*,9.2µM*,22%,-51%
O=C(CCc1nnc(CCc2c[nH]c3ccccc23)o1)NC1CCC1,u,x,21µM*,u,3.5µM*,x
CCS(=O)(=O)c1ccccc1C(=O)N1CCN(c2nc3ccccc3s2)CC1,x,x,-4%,x,x,x
O=C1/C(=C/c2cccnc2)N=C2CCCCCN12,1%,-3%,-8%,0%,-1%,4%
CC(=O)c1ccc(OCc2cc(C(=O)N(C)Cc3cc(C)no3)no2)cc1,16%,x,u,12%,23%,x
COc1ccccc1NC(=O)C(=O)c1cn(CC(=O)N2CCOCC2)c2ccccc12,u,x,4.8µM*,u,u,x
Cc1c(NC(=O)C(C)OC(=O)/C=C/c2ccccc2)c(=O)n(-c2ccccc2)n1C (stereo not given),-7%,3%,5%,-3%,3%,-13%
CCSc1ncc(Cl)c(C(=O)Nc2nc3ccc(OC)cc3s2)n1,x,x,-7%,x,x,-4%
CCN(/C=N/c1sc2c(c1C#N)CCCCC2)CC,2.5µM*,-3%,4.8µM*,u,3.2µM*,11µM*
COc1ccc(/C=C2\SC(N3CCCCC3)=NC2=O)cc1,u,x,11µM*,10%,u,x
O=C(NCc1ccc2c(c1)OCO2)Nc1ccc(Cl)cc1,26%,x,4%,u,25%,x
CCCOc1ccc(-c2nnc(N)s2)cc1,u,-4%,7.6µM*,18µM*,u,u
COc1cccc(CNC(C)(C)CO)c1OCc1ccc(Cl)cc1,-2%,-2%,6%,-8%,-5%,-17%
COc1ccc(-c2ccc(NC(=O)c3ccc(Br)o3)cc2)nn1,2µM*,x,u,2.1µM*,1.1µM*,x
O=C(Nc1cccc(-c2nn[nH]n2)c1)c1csc2c1CCCC2,12%,x,11µM*,3%,7%,x
COc1ccc(C(=O)Nc2cccc(C(=O)NCc3ccccc3)c2)cc1,3%,-3%,12µM*,-5%,-2%,1%
Cc1cc(C(=O)N2CC(C)CC(C)C2)c(C)o1 (stereo not given),-3%,x,2%,0%,-3%,x
Cc1ccc(NC(=O)c2ccc3snnc3c2)cc1C,u,x,15µM*,u,u,20µM*
